Measured values from PubChem BioAssay.
Results filed as inconclusive are left out. Calls of active or inactive are those of the source. Unless noted, cut-off not given; nearly all actives show AC50 up to about 26 µM.

Key:
[1] = growth inhibition of DIPG glioma cells, dose response, cell-based, SU-DIPG-XVII, MIPE5.0, CellTiter-Glo, qHTS (AID 1347060); settings: SU-DIPG-XVII viability, CellTiter-Glo ATP luminescence;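 further: cells exposed to compound for 48 hours before viability readout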
[2] = growth inhibition of DIPG glioma cells, dose response, cell-based, SU-DIPG-XIII, MIPE4.0, CellTiter-Glo, qHTS (AID 1347061; cut-off not given, nearly all actives have AC50 up to about 37 µM;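 further: cells exposed to compound for 48 hours before readout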); settings: SU-DIPG-XIII viability, CellTiter-Glo ATP luminescence
[3] = growth inhibition of DIPG glioma cells, dose response, cell-based, JHH-DIPG-1, MIPE4.0, CellTiter-Glo, qHTS (AID 1347062; cut-off not given, nearly all actives have AC50 up to about 27 µM;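 on AC50: cells exposed to compound for two days before readout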); settings: JHH-DIPG-1 viability, CellTiter-Glo ATP luminescence
[4] = growth inhibition of DIPG glioma cells, dose response, cell-based, SU-DIPG-IV, MIPE4.0, CellTiter-Glo, qHTS (AID 1347063; cut-off not given, nearly all actives have AC50 up to about 30 µM;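 further: compound exposure lasted 48 hours before the viability readout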); settings: SU-DIPG-IV viability, CellTiter-Glo ATP luminescence
[5] = growth inhibition of DIPG glioma cells, dose response, cell-based, SU-DIPG-XIII, MIPE5.0, CellTiter-Glo, qHTS (AID 1347064; cut-off not given, nearly all actives have AC50 up to about 23 µM;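 on AC50: cells exposed to compound for 48 hours before the viability read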); settings: SU-DIPG-XIII viability, CellTiter-Glo ATP luminescence
[6] = viability loss in pontine glioma line – cell-based, SU-DIPG-XXV, MIPE5.0, CellTiter-Glo, qHTS, dose response (AID 1347065); settings: CellTiter-Glo ATP luminescence;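 further: cells exposed to compound for 48 hours before ATP readout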
[7] = SU-DIPG-VI glioma cell viability, MIPE4.0 library, CellTiter-Glo luminescence, qHTS (AID 1347066; cut-off not given, nearly all actives have AC50 up to about 30 µM;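 further: cells exposed to compound for 48 hours before readout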); settings: CellTiter-Glo ATP luminescence
[8] = JHH-DIPG-1 glioma cell viability, MIPE5.0 library, CellTiter-Glo luminescence, qHTS (AID 1347067); settings: JHH-DIPG-1 glioma viability, CellTiter-Glo ATP luminescence;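 further: cells exposed to compound for 48 hours before readout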
[9] = modifiers of HSF1 nuclear foci, imaging, Selleck Cancer Library (AID 1347162; in the data active means plate-normalised HSF1 focus index below about 0.46); settings: human cells, at 10 µM; SSMD: measured here: HSF1 foci SSMD mean; cell count: measured here: cell number; plate-normalised HSF1 focus index: stronger effect = lower value
[10] = SU-DIPG-XXV glioma cell viability, MIPE5.0 library, qHTS (AID 1347068; cut-off not given, nearly all actives have IC50 up to about 30 µM;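 on IC50: cells exposed to compound for 48 hours before viability readout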)
[11] = sensitizers of A549 cells to miR-34 induction, primary screen, imaging, A549 dox-inducible miR-34, nuclei and caspase counts (AID 1347080;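 active means compounds whose cell count with miR-34 switched on is under 0.7 times the count with it off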); settings: A549 miR-34 inducible, Hoechst nuclei count, 48 h
[12] = survival rescue of mitochondrial mutant cells in low glucose, primary screen, MELAS cybrids, Rieske KO mouse fibroblasts, CellTiter-Glo (AID 1508586;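 active means mean z-score across replicates of 1.96 or higher in either the MELAS or the Rieske mutant cell line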;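 further: z relative to plate mean and SD of compound and empty wells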)
[13] = LFS_MB_P medulloblastoma growth inhibition, cell-based, chromothripsis tumors, cisplatin or BGB combos (AID 1671449; in the data active means inhibition above about 80%;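 further: cells exposed for 96 hours; 0% = vehicle DMSO and 100% = killing by high DMSO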); settings: LFS_MB_P medulloblastoma cells
[14] = HDN33 neuroblastoma growth inhibition, cell-based, chromothripsis tumors, cisplatin or BGB combos (AID 1671450; in the data active means inhibition above about 80%;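 further: cells exposed to compound for four days; 0% = vehicle DMSO and 100% = cell killing by high DMSO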); settings: HDN33 neuroblastoma cells, stronger effect = higher value
[15] = ICB984 medulloblastoma cell growth inhibition, synergistic combos for chromothripsis tumors, cisplatin or BGB combos (AID 1671451; call rule not given here;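 further: cells exposed for 96 hours before readout; 0% = vehicle DMSO and 100% = killing by high DMSO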); settings: ICB984 medulloblastoma cells, drug combinations, stronger effect = higher value
[16] = HTB85 osteosarcoma cell growth inhibition, synergistic combos for chromothripsis tumors, BGB or cisplatin IC20 combos (AID 1671453; in the data active means inhibition above about 80%;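 further: cells exposed for 96 hours before readout; 0% = vehicle DMSO and 100% = high DMSO killing control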); settings: HTB85 osteosarcoma cells, drug combinations, stronger effect = higher value
[17] = MDA-MB-436 breast carcinoma cell growth inhibition, synergistic combos for chromothripsis tumors, BGB or cisplatin combos (AID 1671458; call rule not given here;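 further: cells exposed for 96 hours; 0% = vehicle DMSO and 100% = killing by high DMSO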); settings: MDA-MB-436 breast carcinoma growth inhibition, drug combinations, stronger effect = higher value
[18] = growth inhibition of BT084 medulloblastoma cells, cell-based, ICGC_MB145, cisplatin and BGB IC40 combos (AID 1671461; in the data active means inhibition above about 80%;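 further: cells exposed to drugs for 96 hours; 0% = vehicle DMSO and 100% = high DMSO full killing control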); settings: drug combinations, stronger effect = higher value
[19] = growth inhibition of RCMB18 medulloblastoma cells, cell-based, cisplatin and BGB IC40 combos (AID 1671462; in the data active means inhibition above about 80%;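 further: cells exposed to compound for four days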); settings: stronger effect = higher value
[20] = stronger effect = lower value, cell number ratio, induced over uninduced
[21] = measured here: relative caspase fold change +Dox/-Dox
[22] = measured here: total cells with miR-34 induction, stronger effect = lower value
[23] = measured here: total cells without miR-34 induction

CN(C)CCN(C)C(=O)c1ccc(NC(=O)Nc2ccc(-c3nc(N4CCOCC4)c4ccn(CC(F)(F)F)c4n3)cc2)cc1
AC50 [1]: 235 nM (active)
AC50 [2]: 743 nM (active)
AC50 [3]: 469 nM (active)
AC50 [4]: 33.2 nM (active)
AC50 [5]: 742 nM (active)
AC50 [6]: 332 nM (active)
AC50 [7]: 662 nM (active)
AC50 [8]: 1480 nM (active)
SSMD [9]: 1.02
cell count [9]: 7060
plate-normalised HSF1 focus index [9]: 1.06 (inactive)

CC1(C)CC(=O)c2c(C(F)(F)F)nn(-c3ccc(C(N)=O)c(NC4CCC(OC(=O)CN)CC4)c3)c2C1 (configuration not stated)
AC50 [1]: 186 nM (active)
AC50 [2]: 662 nM (active)
AC50 [3]: 148 nM (active)
AC50 [4]: 418 nM (active)
AC50 [5]: 417 nM (active)
AC50 [6]: 235 nM (active)
AC50 [8]: 166 nM (active)
IC50 [10]: 263 nM (active)
fold change [11, 20]: 1.04 (inactive)
fold change [11, 21]: 0.875
cell count [11, 22]: 2840
cell count [11, 23]: 2740
z-score ([12]; MELAS cybrid survival, CellTiter-Glo 48 h, stronger effect = higher value): 2.47 (active)
z-score ([12]; Rieske KO mouse fibroblast survival, CellTiter-Glo 72 h): -1.59

O=C(/C=C/c1ccc(/C=C/C(=O)Nc2ccc(C3=NCCN3)cc2)cc1)Nc1ccc(C2=NCCN2)cc1
AC50 [1]: 2350 nM (active)
outcome [2]: inactive
outcome [3]: inactive
outcome [4]: inactive
outcome [5]: inactive
outcome [6]: inactive
outcome [7]: inactive
outcome [8]: inactive
fold change [11, 20]: 1.13 (inactive)
fold change [11, 21]: 1.21
cell count [11, 22]: 6840
cell count [11, 23]: 6050

O=C(/C=C/c1ccc(CN(CCO)CCc2c[nH]c3ccccc23)cc1)NO
AC50 [1]: 525 nM (active)
AC50 [2]: 1180 nM (active)
AC50 [3]: 235 nM (active)
AC50 [4]: 935 nM (active)
AC50 [5]: 332 nM (active)
AC50 [6]: 295 nM (active)
AC50 [7]: 235 nM (active)
AC50 [8]: 417 nM (active)
outcome [10]: inactive
inhibition ([13]; at 0.5 µM, stronger effect = higher value): -16.3% (inactive)
inhibition ([13]; measured here: combination with BGB IC20, at 0.005 µM): -29.5%
inhibition ([13]; measured here: combination with BGB IC40, at 0.005 µM): -69.2%
inhibition ([13]; measured here: combination with BGB IC40, at 0.05 µM): -42.5%
inhibition ([13]; measured here: combination with cisplatin, at 0.5 µM, stronger effect = higher value): -26.1%
inhibition ([13]; measured here: combination with cisplatin, at 5 µM, stronger effect = higher value): 114%
inhibition ([14]; BGB combo, at 5 µM): 99.9%
inhibition ([14]; at 0.5 µM): 99.3% (active)
inhibition ([14]; cisplatin combo, at 5 µM): 99.9%
inhibition ([14]; measured here: with BGB IC20 combination, at 0.5 µM): 98.5%
inhibition ([14]; measured here: with cisplatin IC20 combination, at 0.5 µM): 99.7%
inhibition ([14]; single agent, at 5 µM): 99.9%
inhibition ([15]; BGB IC20 combo, at 0.005 µM): 71.4%
inhibition ([15]; BGB IC40 combo, at 0.005 µM): 89.6%
inhibition ([15]; BGB IC40 combo, at 0.05 µM): 100%
inhibition ([15]; at 0.5 µM): -29.4% (inactive)
inhibition ([15]; cisplatin combo, at 0.05 µM): 101%
inhibition ([15]; cisplatin combo, at 0.5 µM): -36.3%
inhibition ([15]; cisplatin combo, at 5 µM): -4.27%
inhibition ([15]; measured here: 5 uM single agent, at 5 µM): 13.8%
inhibition ([16]; at 0.5 µM): 99.3% (active)
inhibition ([16]; measured here: with BGB IC20, at 0.5 µM): 98.7%
inhibition ([16]; measured here: with BGB IC20, at 5 µM): 99.9%
inhibition ([16]; measured here: with cisplatin IC20, at 0.5 µM): 99.9%
inhibition ([16]; measured here: with cisplatin IC20, at 5 µM): 99.9%
inhibition ([16]; single agent, at 5 µM): 99.9%
inhibition ([17]; at 0.5 µM): 63.3% (inactive)
inhibition ([17]; measured here: BGB combination, at 0.5 µM): 55.8%
inhibition ([17]; measured here: BGB combination, at 5 µM): 59.7%
inhibition ([17]; measured here: cisplatin combination, at 0.5 µM): 60.4%
inhibition ([17]; measured here: cisplatin combination, at 5 µM): 75.3%
inhibition ([18]; at 0.5 µM): 98.5% (active)
inhibition ([18]; cisplatin combination, at 0.5 µM): 101%
inhibition ([18]; cisplatin combination, at 5 µM): 104%
inhibition ([18]; measured here: BGB IC40 combination 0.05 uM, at 0.05 µM): 38.4%
inhibition ([18]; single agent, at 5 µM): 108%
inhibition ([19]; at 0.5 µM): 82% (active)
inhibition ([19]; cisplatin combo, at 5 µM): 98.9%
inhibition ([19]; measured here: BGB IC40 combination, at 0.05 µM): 6.39%
inhibition ([19]; measured here: combination with cisplatin, at 0.5 µM): 90.4%
inhibition ([19]; single agent, at 5 µM): 96.9%
